Compound activity (PubChem)
Rv3671c protease: inhibits the M. tuberculosis serine protease Rv3671c | 320,000 compounds, 0.048% hits | P9WHR9 | inhibition, % at 5.96 µM; in the data active = inhibition above about 38%;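 also: extracellular domain of Rv3671c used as enzyme; 0% = enzyme with DMSO and 100% = no enzyme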
Target sequence (P9WHR9 whole entry, looked up, the tested form may be a part): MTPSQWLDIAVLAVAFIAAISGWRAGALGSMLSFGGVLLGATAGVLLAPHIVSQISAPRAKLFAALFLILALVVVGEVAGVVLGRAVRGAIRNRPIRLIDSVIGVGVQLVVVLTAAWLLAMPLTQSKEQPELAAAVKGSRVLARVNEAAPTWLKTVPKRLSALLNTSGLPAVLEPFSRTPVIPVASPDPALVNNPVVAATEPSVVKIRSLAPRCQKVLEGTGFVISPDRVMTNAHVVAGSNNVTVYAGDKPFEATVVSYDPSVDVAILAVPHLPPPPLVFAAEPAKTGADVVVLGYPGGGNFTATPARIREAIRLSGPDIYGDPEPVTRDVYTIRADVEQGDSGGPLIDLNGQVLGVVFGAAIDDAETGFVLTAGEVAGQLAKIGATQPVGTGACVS
FadD28 FP inh: inhibitors of Mycobacterium tuberculosis FadD28 bisubstrate binding; inhibition, % at 12.5 µM; 360,000 compounds, 0.22% hits; FadD28 bisubstrate probe binding, fluorescence polarization; in the data active = inhibition above about 8.5%, passing the limit was not always enough
FBA Mtb inh: inhibitors of M. tuberculosis fructose-bisphosphate aldolase | P9WQA3 | purified M. tuberculosis FBA, fluorescence read-out | inhibition, % at 1 µM | 360,000 compounds, 2.3% hits | AID 588726; in the data active = inhibition above about 27%;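 also: 0% = vehicle and 100% = reference inhibitor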
BioA inh: inhibitors of Mycobacterium tuberculosis BioA enzyme. purified M. tuberculosis BioA enzyme, plate reader. inhibition, % at 9.99 µM. 360,000 compounds, 0.096% hits. AID 602481; in the data active = inhibition above about 40%
GDH-TPI inh: counter-screen for M. tuberculosis FBA inhibitors: GDH-TPI coupled enzymes | inhibition, % at 4.8 µM | GDH-TPI coupled enzyme counterscreen, NADH absorbance | 360,000 compounds, 1.2% hits; in the data active = inhibition above about 30%;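 also: 0% = DMSO wells and 100% = wells lacking the enzyme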
Starred values were filed as active, the others as inactive. The list is not random: actives were taken first. Their share in the collection is about 3%.

For Cc1ccc2nc(C3CCCCC3)c(Cc3cccc(F)c3)n2c1 the results were FadD28 FP inh -5, FBA Mtb inh 14 and BioA inh -3.
Cc1nc(N2CCN(C(=O)c3ccc(Cl)cc3)CC2)c(C#N)c2c1COC(C)(C)C2 was read as Rv3671c protease -3, FadD28 FP inh -3, FBA Mtb inh 38*, BioA inh -4 and GDH-TPI inh 13.
For CCCCSCc1nc2nc(Cl)c(Cl)nc2[nH]1 the results were FadD28 FP inh -2, FBA Mtb inh -3, BioA inh 0 and GDH-TPI inh 35*.
`O=C(N/N=C/c1ccco1)c1ccccn1` gave Rv3671c protease -5, FadD28 FP inh 0, FBA Mtb inh 1, BioA inh -5 and GDH-TPI inh 35*.
For C[C@@H]1CN([C@H](C)CO)C(=O)CCCn2nncc2CO[C@@H]1CN(C)C(=O)Nc1ccc(-c2cccs2)cc1 the results were BioA inh 0.
`NC(=O)C1CCN(C(=O)COc2ccc3c(c2)oc(=O)c2ccccc23)CC1` gave Rv3671c protease 7, FadD28 FP inh -4, FBA Mtb inh 112*, BioA inh 20 and GDH-TPI inh 8.
O=C(N/N=C/c1ccc(Br)o1)/C(=C/c1ccc([N+](=O)[O-])cc1)NC(=O)c1ccccc1 was read as Rv3671c protease 6, FadD28 FP inh -1, FBA Mtb inh 3, BioA inh -1 and GDH-TPI inh 47*.
`O=C(Nc1ccc2c(c1)[C@H]1C[C@H](CC(=O)N3CCOCC3)O[C@H](CO)[C@H]1O2)c1cccnc1` gave BioA inh 35.
`COc1cc(/C=N/NC(=O)Cc2ccccc2)cc([N+](=O)[O-])c1O` gave Rv3671c protease 7, FadD28 FP inh 3, FBA Mtb inh -7, BioA inh 0 and GDH-TPI inh 59*.
`COCCSc1nc2sc3c(c2c(=O)n1-c1ccccc1)CCN(C)C3` gave Rv3671c protease 0, FadD28 FP inh -1, FBA Mtb inh 13, BioA inh 2 and GDH-TPI inh 31*.
Screening COC(=O)c1ccc(-c2ncc[nH]2)cc1 returned Rv3671c protease 2, FadD28 FP inh -1, FBA Mtb inh active and GDH-TPI inh 3.
C/C(=N\N=C(N)N)c1cc(Cl)ccc1Cl was read as Rv3671c protease 5, FadD28 FP inh -3, FBA Mtb inh -2 and GDH-TPI inh -9.
For O=C(NCc1cccs1)c1cc2c(s1)-c1ccccc1OC2 the results were Rv3671c protease -7, FadD28 FP inh 0, FBA Mtb inh active, BioA inh 3 and GDH-TPI inh 22.
Screening CN(C(=O)CN1C(=O)S/C(=C\c2ccccc2)C1=O)C1CCS(=O)(=O)C1 (stereo unspecified) returned Rv3671c protease 2, FadD28 FP inh 0, FBA Mtb inh -3, BioA inh 0 and GDH-TPI inh 45*.
Cc1c(O)c(CN2CCCC2)cc2c3c(c(=O)oc12)CCC3 was read as Rv3671c protease 5, FadD28 FP inh -1, FBA Mtb inh 198*, BioA inh 3 and GDH-TPI inh 15.
For Cc1cc(C)c[n+](-c2[nH]c(=O)sc2/C=N/N=C(\[O-])c2cccnc2)c1 the results were Rv3671c protease -8, FadD28 FP inh -3, FBA Mtb inh -2, BioA inh 5 and GDH-TPI inh 35*.
For Cn1cc(Cl)c(C(=O)N/N=C/c2ccc3c4c(cccc24)CC3)n1 the results were Rv3671c protease -75, FadD28 FP inh -2, FBA Mtb inh 30*, BioA inh -1 and GDH-TPI inh 36*.
Screening O=C(C[C@@H]1CC[C@@H](NC(=O)CN2CCOCC2)[C@@H](CO)O1)NCc1cccc(F)c1 returned BioA inh 0.
`CN(C)c1oc(-c2ccccc2F)nc1C#N` gave Rv3671c protease 3, FadD28 FP inh -1, FBA Mtb inh active, BioA inh 1 and GDH-TPI inh 22.
`Cc1c(Cc2ccccc2)c(=O)oc2cc(O)cc(O)c12` gave Rv3671c protease -9, FadD28 FP inh 0, FBA Mtb inh 114* and GDH-TPI inh 12.
Screening C=C(C)Cc1c(C)c(C#N)c2[nH]c3ccccc3n2c1=O returned Rv3671c protease -7, FadD28 FP inh 1, FBA Mtb inh active, BioA inh 0 and GDH-TPI inh -1.
`Cc1cc(=O)oc2c(C)c(OC(C)C(=O)NCC(O)c3ccccc3)ccc12` (stereo unspecified) gave Rv3671c protease -1, FadD28 FP inh -2, FBA Mtb inh 20, BioA inh 0 and GDH-TPI inh 9.
Cc1ccnc2nc(NC(=O)c3ccco3)nn12 was read as Rv3671c protease 3, FadD28 FP inh 1, FBA Mtb inh -5, BioA inh -3 and GDH-TPI inh 0.
Cc1ccc(/C=N\NC(=O)/C(=C\Nc2nccc(C)n2)NC(=O)c2ccccc2)cc1 was read as Rv3671c protease -7, FadD28 FP inh -4, FBA Mtb inh -4, BioA inh -1 and GDH-TPI inh 95*.
For NCC[C@H]1CC[C@H](NC(=O)C2CCCC2)[C@@H](CO)O1 the results were BioA inh -3.
`O=C1C(=Cc2ccco2)CCC1=Cc1ccco1` gave FadD28 FP inh 13*, FBA Mtb inh -2, BioA inh -1 and GDH-TPI inh 21.
For Clc1ccc(-c2nc3ncccn3c2Cl)cc1 the results were Rv3671c protease 6, FadD28 FP inh -2, FBA Mtb inh active and GDH-TPI inh 14.
`Cn1c(=O)n(C)c2cc(/C=N/NC(=S)NCc3ccccc3)ccc21` gave Rv3671c protease -2, FadD28 FP inh -5, FBA Mtb inh 1 and GDH-TPI inh 34*.
For CCC(=O)N1C[C@@H](C)[C@H](OC)CN(C)C(=O)c2ccc(NC(=O)Nc3cccc(F)c3)cc2OC[C@@H]1C the results were BioA inh 5.
For COCC(=O)Nc1ccc2c(c1)C(=O)N(C)[C@@H]1CC[C@@H](CC(=O)NCc3cccc(F)c3)O[C@H]1CO2 the results were BioA inh -2.
Screening COCCCNC(=O)c1c(N)n(-c2ccc(S(N)(=O)=O)cc2)c2nc3ccccc3nc12 returned Rv3671c protease -3, FadD28 FP inh 0, FBA Mtb inh active, BioA inh -1 and GDH-TPI inh 25.
For O=C(Nc1ccccc1)N[C@@H]1CC[C@@H](CCn2cc(C3(O)CCCC3)nn2)O[C@@H]1CO the results were BioA inh -2.
`O=C(COC(=O)c1cc(S(=O)(=O)N2CCCCC2)ccc1Cl)NC1CCCCC1` gave FadD28 FP inh -4, FBA Mtb inh -2, BioA inh -1 and GDH-TPI inh -10.
